Several values for one entry are separate records, joined by “and”; a condition that tells them apart may be missing. Identical values can stand only once. Inconclusive results are not listed. A number with no mark means an inactive call. Activity calls are given as the source filed them. Calls come from the whole dose curve; as a rule, active = well fitted inhibition curve with a large enough effect; inconclusive = small, poorly fitted or top-dose-only effect; inactive = flat fitted curve, though single readings scatter.
assay: P-glycoprotein substrates identified in KB-8-5-11 adenocarcinoma cell line, qHTS therapeutic library screen (AID 1346987); settings: KB-8-5-11 (P-gp overexpressing) viability, CellTiter-Glo, 72 h; series mostly up to 44.5 µM; activity change, negative = cytotoxicity: at the top concentration; note: nearly all actives have a fitted effect of over 65% in size
From the text: The ATP-binding cassette transporters P-glycoprotein (P-gp) is known to limit brain penetration of many chemotherapy drugs. […] As such, we developed a high-throughput screen (HTS) to identify substrates of P-gp from a series of chemical libraries including the National Center for Advancing Translational Sciences Pharmaceutical Collection NPC, 2,816 compounds), testing a total of 10,804 compounds, most of which have known mechanisms of action. We used the CellTiter-Glo viability assay to test library compounds against the parental KB-3-1 human cervical adenocarcinoma cell line and the colchicine-selected sub-line KB-8-5-11 that over-expresses P-gp. KB-8-5-11 cells were also tested in the presence of a P-gp inhibitor (tariquidar) to assess reversability of transporter-mediated resistance. Of the tested compounds, a total of 90 P-gp substrates were identified including 55 newly identified P-gp substrates. Substrates were confirmed using an orthogonal killing assay against HEK-293 cells transfected with P-gp. As exemplars, we confirmed that […] (cyclin-dependent kinase inhibitor); AT9283, (Janus kinase 2/3 inhibitor); ispinesib (kinesin spindle protein inhibitor); gedatolisib (PKI-587, phosphoinositide 3-kinase/mammalian target of rampamycin inhibitor); GSK-690693 (AKT inhibitor); and KW-2478 (heat shock protein 90 inhibitor) were substrates , and direct ATPase stimulation was assessed. ABCG2 was also found to confer high levels of resistance to AT9283, GSK-690693 and gedatolisib, while ispinesib, AT7519 and KW-2478 were weaker substrates.
The HeLa derivative cell line, KB-3-1, and its colchicine-selected, P-gp-overexpressing subline, KB-8-5-11 were maintained in DMEM with 10% FCS and Pen/Strep with glutamine at 37 degree C in 5% CO2. For KB-8-5-11 cells, colchicine was added to the medium at a concentration of 100 ng/mL. HEK-293 cells transfected with empty vector (pcDNA) or vector containing human ABCB1 (MDR-19) or ABCG2 (R-5) have been described previously (Robey, Lin, Qiu, Chan & Bates, 2011) and were maintained in EMEM supplemented with 10% FCS, Pen/Strep and glutamine with 2 mg/ml G418 to select for the expression of the transporter. Cultures were confirmed to be free of mycoplasma infection using the MycoAlert Mycoplasma Detection Kit (Lonza, Walkersville, MD). For the screen, assay medium was identical to culture medium except for KB-8-5-11 where colchicine was excluded from the medium.
All cell lines were plated into 1536-well plates at 500 cells/well in 5 uL media. Compounds were then pinned in dose-response using a 1536-head pin tool (Kalypsis, San Diego, CA) and plates were incubated at 37 degree C in 5% CO2 for an additional 72 h. CellTiter-Glo reagent (Promega) was dispensed into the wells, incubated for 5 min and luminescence was read on a ViewLux instrument (Perkin-Elmer). Cytotoxic compounds were defined as those that yielded a curve class of -1.1, -1.2, -2.1, -2.2, -2.3, or -2.4, a maximum response of >50% and an AC50 of < 10 uM. Cherry-picked hits from screening analysis were tested with both the KB pair of cell lines, and the pcDNA (empty vector control) and MDR-19 (P-gp overexpressing) pair were tested, in the absence and presence of tariquidar.
% is set by controls: 0 for no effect and ±100 for the full control effect; potency is the fitted concentration of half-maximal effect.

SMILES	activity change, negative = cytotoxicity [%]	Potency	outcome
CCCCCOC(=O)Nc1nc(=O)n([C@@H]2O[C@H](C)[C@@H](O)C2O)cc1F (stereo not given in full)	0.678		
Cc1ccc(NC(=O)Nc2cc(C(F)(F)F)ccc2F)cc1Nc1ccc2c(c1)NC(=O)C2=Cc1ccc[nH]1		10.5 µM (active)	
Cc1ccc(NC(=O)c2cccc(N(C)C)c2)cc1NC(=O)c1ccc(O)cc1	-2.4		
CN(C)CC[C@H](CSc1ccccc1)Nc1ccc(S(=O)(=O)NC(=O)c2ccc(N3CCN(Cc4ccccc4-c4ccc(Cl)cc4)CC3)cc2)cc1[N+](=O)[O-]	4.01		
COc1c(C)c2c(c(O)c1CC=C(C)CCC(=O)OCCN1CCOCC1)C(=O)OC2		7.43 µM (active)	
O[C@@H](COc1cccc2ncccc12)CN1CCN(C2c3ccccc3[C@@H]3[C@H](c4ccccc42)C3(F)F)CC1 (stereo not given in full)	-33.4		
CNC(=O)c1ccc2c(C(=Nc3cccc(CN(C)C)c3)c3ccccc3)c(O)[nH]c2c1		inactive	
c1cc(OCCN2CCCCC2)cc(-c2n[nH]c3ccc(-c4ncn[nH]4)cc23)c1		inactive	
CCC(c1ccc(O)cc1)C(CC)c1ccc(O)cc1 (stereo not given)	-7.97		
CC(=O)O[C@]1(C(C)=O)CC[C@H]2[C@@H]3C=C(Cl)C4=CC(=O)[C@@H]5C[C@H]5[C@]4(C)[C@@H]3CC[C@@]21C	9.04		
O=C(O)C1=NC(C(=O)O)CC(C=CN2c3cc(O)c(OC4OC(CO)C(O)C(O)C4O)cc3CC2C(=O)O)=C1 (stereo not given)			inactive
COc1ccc(C=CC(=O)Nc2ccccc2C(=O)O)cc1OC	-7.87		
O=C1C(c2c(O)[nH]c3ccccc23)=Nc2ccccc21		inactive	
COc1nccc(-c2c(-c3ccc(F)cc3)ncn2C2CCC(O)CC2)n1 (stereo not given)		inactive	
CC[C@]1(O)C[C@H]2CN(CCC3=c4ccccc4=N[C]3[C@@](C(=O)OC)(c3cc4c(cc3OC)N(C)[C@H]3[C@@](O)(C(N)=O)[C@H](O)[C@]5(CC)C=CCN6CC[C@]43[C@@H]65)C2)C1		1.48 µM (active)	
O=C(CC12CC3CC(CC(C3)C1)C2)Nc1cccc2nc(NCCNCCO)ccc12		inactive	
NCc1c[nH]c(=S)n1[C@H]1CCc2c(F)cc(F)cc2C1			inactive
CCOC(=O)[C@H](CCc1ccccc1)N[C@@H](C)C(=O)N1CCCC1C(=O)O (stereo not given in full)			inactive
CCOC(=O)[C@@H](N)CCC(=O)N[C@@H](CSCc1ccccc1)C(=O)N[C@@H](C(=O)OCC)c1ccccc1	7.52		
CN1CCN2c3ncccc3Cc3ccccc3C2C1 (stereo not given)	-3.07		

SMILES	activity change, negative = cytotoxicity [%]	Potency	outcome
CN1N=C(N)c2cn([C@@H]3O[C@H](COP(=O)(O)O)[C@@H](O)[C@@H]3O)c3ncnc1c23		0.833 µM (active)	
O=c1[nH]c(=O)n([C@H]2C[C@@H](O)[C@@H](CO)O2)cc1I			inactive
CC[C@H](CC#N)OC(=O)N[C@@H](C)c1cccc(NC(=O)Nc2ccc(-c3cnco3)c(OC)c2)c1		5.9 µM (active) and 5.8 µM (active)	
C#C[C@]1(O)CC[C@H]2[C@H]3CCc4cc(OC)ccc4[C@H]3CC[C@@]21C	2.57		
COc1cc(Nc2nc3ccccc3nc2NS(=O)(=O)c2ccc(NC(=O)c3ccc(C)c(OC)c3)cc2)cc(OC)c1	4.37		
CC(=O)Nc1cccc(-n2c(=O)n(C3CC3)c(=O)c3c(Nc4ccc(I)cc4F)n(C)c(=O)c(C)c32)c1	-16.4		
CCCCn1c(=O)n(Cc2ccccc2F)c(=O)c2[nH]c(Cc3ccc(NC(C)=O)cc3)nc21		inactive	
CCN1C[C@H](C)n2c(c(O)c3c(=O)n(Cc4ccc(F)c(Cl)c4)nc(C(=O)NC)c32)C1=O	-12.8		
CCCCCCCCCCCCCC(=O)N[C@H](CO)[C@H](O)c1ccc([N+](=O)[O-])cc1			inactive
COc1ccnc(CS(=O)c2nc3ccc(OC(F)F)cc3[nH]2)c1OC (stereo not given)	1.36		
O=C(NCCCCN1CCOCC1)c1cc2ccccc2o1	-4.75		
COc1cccc(OC)c1-c1cc(C(=O)NC2(C(=O)O)C3CC4CC(C3)CC2C4)nn1-c1ccnc2cc(Cl)ccc12 (stereo not given)	3.83		
C[C@@H](NC(=O)c1ncnc(N)c1Cl)c1ncc(C(=O)Nc2cc(C(F)(F)F)c(Cl)cn2)s1		inactive	
N=C1SC(=Cc2ccc(-c3ccc4c(c3)C(=O)NC4=O)o2)C(=O)N1c1ccc(Br)cc1	4.22		
O=C(c1ccc(C(=O)N2CCC(N3CCCC3)CC2)c(Nc2ccccc2)c1)N1CCC(N2CCCC2)CC1		inactive	
C[C@@H](O[C@H]1OCCN(Cc2n[nH]c(=O)[nH]2)[C@@H]1c1ccc(F)cc1)c1cc(C(F)(F)F)cc(C(F)(F)F)c1		20.9 µM (active)	
O=C1CCCC(=O)C1C(=O)c1ccc(C(F)(F)F)cc1[N+](=O)[O-]	9.59		
CC[C@H](NC(=O)[C@H](C)NC)C(=O)N1C[C@@H](O)C[C@H]1Cc1c(-c2[nH]c3cc(F)ccc3c2C[C@H]2C[C@H](O)CN2C(=O)[C@H](CC)NC(=O)[C@H](C)NC)[nH]c2cc(F)ccc12			inactive
CN(C)CCN(C)C(=O)c1ccc(NC(=O)Nc2ccc(-c3nc(N4CCOCC4)c4ccn(CC(F)(F)F)c4n3)cc2)cc1			inactive
CO[C@H]1/C=C\O[C@@]2(C)Oc3c(C)c(O)c4c(O)c(c5c(nc6cc(C)ccn65)c4c3C2=O)NC(=O)C(C)=CC=C[C@H](C)[C@H](O)[C@@H](C)[C@@H](O)[C@@H](C)[C@H](OC(C)=O)[C@H]1C	5.78		
